Data from ChEMBL document CHEMBL3988442, “University of Dundee, Small-Polar-MMV Screening Library” (2021).
For some assays here: Entries with a potency or affinity are not part of this list.

Experiments:
Parameters in all cases: scale not given: direction of the effect not stated beside the values
[1] = target: Protein translocase subunit SecA (Escherichia coli (strain K12)) (UniProt P10408); assay: Assay to Identify E. coli SecA ATPase Inhibitors; type: functional; conditions: 30 µM
[2] = target: T1, Ubiquitin-activating enzyme e1, putative (Leishmania donovani (strain BPK282A1)) (UniProt E9BSI1); assay: Leishmania donovani Ubiquitin Activating Enzyme (LdE1); type: functional; conditions: 30 µM
T1 sequence (whole entry): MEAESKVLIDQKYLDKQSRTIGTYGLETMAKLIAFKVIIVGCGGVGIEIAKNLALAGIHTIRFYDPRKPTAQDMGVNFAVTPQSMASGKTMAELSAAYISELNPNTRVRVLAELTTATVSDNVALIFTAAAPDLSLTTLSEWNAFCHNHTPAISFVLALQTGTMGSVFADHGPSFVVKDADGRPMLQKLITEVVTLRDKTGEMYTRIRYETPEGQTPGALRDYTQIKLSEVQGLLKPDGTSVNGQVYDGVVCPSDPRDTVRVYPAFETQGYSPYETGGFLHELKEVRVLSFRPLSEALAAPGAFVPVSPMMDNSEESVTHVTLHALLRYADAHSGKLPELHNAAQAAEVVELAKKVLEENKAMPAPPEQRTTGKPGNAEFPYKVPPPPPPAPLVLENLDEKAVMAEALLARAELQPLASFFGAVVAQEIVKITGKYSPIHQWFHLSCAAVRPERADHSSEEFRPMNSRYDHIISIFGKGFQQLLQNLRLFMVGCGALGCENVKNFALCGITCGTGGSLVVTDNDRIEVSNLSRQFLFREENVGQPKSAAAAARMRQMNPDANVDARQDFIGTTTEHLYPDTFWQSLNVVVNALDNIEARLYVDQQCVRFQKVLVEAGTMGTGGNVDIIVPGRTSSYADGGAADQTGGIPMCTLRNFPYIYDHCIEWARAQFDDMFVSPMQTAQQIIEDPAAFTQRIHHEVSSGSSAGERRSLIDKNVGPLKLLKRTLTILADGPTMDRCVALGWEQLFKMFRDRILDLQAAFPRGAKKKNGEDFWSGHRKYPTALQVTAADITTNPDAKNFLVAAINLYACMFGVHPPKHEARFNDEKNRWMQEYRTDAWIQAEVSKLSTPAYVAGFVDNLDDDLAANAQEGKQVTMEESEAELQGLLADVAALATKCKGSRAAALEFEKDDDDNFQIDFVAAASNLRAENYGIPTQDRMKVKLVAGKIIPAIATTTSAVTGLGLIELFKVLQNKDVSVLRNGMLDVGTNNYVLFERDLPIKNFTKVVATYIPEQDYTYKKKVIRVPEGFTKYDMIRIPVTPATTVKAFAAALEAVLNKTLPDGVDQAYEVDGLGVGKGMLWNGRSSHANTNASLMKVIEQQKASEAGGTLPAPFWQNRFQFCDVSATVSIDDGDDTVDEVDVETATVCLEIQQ

[3] = target: AMP-activated protein kinase, AMPK (Homo sapiens) (UniProt P54646+O43741+P54619+Q9UGJ0+Q9Y478+Q13131+Q9UGI9); assay: AMP-dependent Kinase enzyme assay. An in vitro enzyme assay that detects ADP turnover that is directly proportional to AMPK activity. This uses naive AMPK that is activated during the assay with MK-8722; type: functional; conditions: 30 µM
[4] = target: Sialic acid-binding Ig-like lectin 9 (Homo sapiens) (UniProt Q9Y336); assay: Hs-Siglec9 ALPHAscreen SOP 20170721; conditions: 10 µM
Sequence of Sialic acid-binding Ig-like lectin 9 (Homo sapiens) (Q9Y336 whole entry): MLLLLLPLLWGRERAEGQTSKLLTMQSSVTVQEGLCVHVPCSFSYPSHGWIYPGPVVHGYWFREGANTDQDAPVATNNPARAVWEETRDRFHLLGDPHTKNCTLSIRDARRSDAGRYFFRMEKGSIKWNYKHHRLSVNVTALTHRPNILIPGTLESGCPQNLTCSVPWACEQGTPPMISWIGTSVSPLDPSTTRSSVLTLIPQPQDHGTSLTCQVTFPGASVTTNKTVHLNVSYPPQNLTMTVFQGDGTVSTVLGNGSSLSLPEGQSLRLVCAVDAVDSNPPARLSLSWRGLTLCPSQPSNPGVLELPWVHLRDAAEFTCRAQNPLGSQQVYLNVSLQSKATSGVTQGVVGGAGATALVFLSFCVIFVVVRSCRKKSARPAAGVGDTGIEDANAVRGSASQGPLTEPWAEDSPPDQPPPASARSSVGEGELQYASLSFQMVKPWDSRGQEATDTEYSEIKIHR

Trypanosoma cruzi = assay: Trypanosoma cruzi phosphomannomutase and mannose-1-phosphate guanylyltransferase assay; type: functional; conditions: 10 µM
[5] = target: T2, Arginase-2, mitochondrial (Homo sapiens) (UniProt P78540); assay: in vitro enzyme assay to detect the production of urea directly proportional to the activity of Arginase II; type: functional; conditions: 33.3 µM; note: in the data most compounds retested in dose-response had high values
T2 sequence (whole entry): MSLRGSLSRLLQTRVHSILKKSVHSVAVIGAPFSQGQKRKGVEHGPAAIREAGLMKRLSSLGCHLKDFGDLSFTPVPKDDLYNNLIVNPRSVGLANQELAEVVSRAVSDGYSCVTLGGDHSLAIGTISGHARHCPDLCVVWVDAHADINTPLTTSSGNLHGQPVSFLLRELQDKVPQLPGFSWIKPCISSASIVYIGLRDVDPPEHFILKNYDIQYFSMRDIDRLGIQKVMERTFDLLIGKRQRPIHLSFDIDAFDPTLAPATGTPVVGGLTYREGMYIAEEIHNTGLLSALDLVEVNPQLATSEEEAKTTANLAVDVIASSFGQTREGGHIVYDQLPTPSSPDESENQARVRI

[6] = target: T3, Proteasome subunit beta (Trypanosoma cruzi) (UniProt O96673); assay: Trypanosoma cruzi proteasome chymotrypsin-like activity (TcProtChymo) assay.; note: in the data most compounds retested in dose-response had high values; type: functional; conditions: 9.37 µM
T3 sequence (whole entry): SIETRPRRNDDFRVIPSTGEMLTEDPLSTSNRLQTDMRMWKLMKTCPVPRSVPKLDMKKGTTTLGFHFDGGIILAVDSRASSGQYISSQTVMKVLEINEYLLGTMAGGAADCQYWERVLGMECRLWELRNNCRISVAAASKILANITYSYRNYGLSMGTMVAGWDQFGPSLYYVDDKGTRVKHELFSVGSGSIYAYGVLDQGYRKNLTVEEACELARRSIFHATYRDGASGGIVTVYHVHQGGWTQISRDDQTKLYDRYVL

Homo sapiens = organism: Homo sapiens; assay: To identify inhibition of the IFN signalling (Jak-Stat) pathway via expression of an eGFP reporter gene under the control of an IFN-stimulated response element (ISRE) containing MxA promoter.; type: functional; conditions: 30 µM
[7] = target: T4, Tyrosyl-tRNA synthetase, putative (Trypanosoma cruzi (strain CL Brener)) (UniProt Q4DSP6); assay: Trypanosoma cruzi tyrosyl tRNA synthetase (TcYRS) _High Tyrosine SOP; type: functional; conditions: 30 µM; note: in the data most compounds retested in dose-response had high values
T4 sequence (whole entry): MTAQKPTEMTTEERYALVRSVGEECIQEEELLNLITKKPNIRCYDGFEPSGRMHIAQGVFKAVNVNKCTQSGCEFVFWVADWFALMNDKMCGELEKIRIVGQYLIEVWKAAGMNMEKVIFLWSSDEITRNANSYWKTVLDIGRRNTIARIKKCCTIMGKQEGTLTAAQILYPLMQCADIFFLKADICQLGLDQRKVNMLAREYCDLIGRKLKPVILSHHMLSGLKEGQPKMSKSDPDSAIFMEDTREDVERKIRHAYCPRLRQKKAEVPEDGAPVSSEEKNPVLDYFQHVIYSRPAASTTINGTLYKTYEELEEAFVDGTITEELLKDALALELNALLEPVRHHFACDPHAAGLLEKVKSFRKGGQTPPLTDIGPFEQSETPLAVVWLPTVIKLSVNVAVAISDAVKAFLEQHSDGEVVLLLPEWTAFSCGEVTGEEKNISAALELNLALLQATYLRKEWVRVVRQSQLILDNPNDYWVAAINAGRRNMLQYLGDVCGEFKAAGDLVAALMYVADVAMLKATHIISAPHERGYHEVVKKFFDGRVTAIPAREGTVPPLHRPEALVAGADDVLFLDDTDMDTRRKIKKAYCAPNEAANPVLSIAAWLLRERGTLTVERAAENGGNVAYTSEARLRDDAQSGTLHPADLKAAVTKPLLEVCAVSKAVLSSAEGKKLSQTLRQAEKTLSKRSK

[8] = target: T4, Tyrosyl-tRNA synthetase, putative (Trypanosoma cruzi (strain CL Brener)); assay: Trypanosoma cruzi tyrosyl tRNA synthetase (TcYRS) SOP; type: functional; conditions: 30 µM
[9] = target: Chromo domain-containing protein 1 (Saccharomyces cerevisiae (strain ATCC 204508 / S288c) (Baker's yeast)) (UniProt P32657); assay: ScCHD-1 Enzyme Inhibition Assay; type: functional; conditions: 30 µM; note: in the data most compounds retested in dose-response had high values
Sequence of Chromo domain-containing protein 1 (Saccharomyces cerevisiae (strain ATCC 204508 / S288c) (Baker's yeast)) (P32657 whole entry, the tested form may be a part): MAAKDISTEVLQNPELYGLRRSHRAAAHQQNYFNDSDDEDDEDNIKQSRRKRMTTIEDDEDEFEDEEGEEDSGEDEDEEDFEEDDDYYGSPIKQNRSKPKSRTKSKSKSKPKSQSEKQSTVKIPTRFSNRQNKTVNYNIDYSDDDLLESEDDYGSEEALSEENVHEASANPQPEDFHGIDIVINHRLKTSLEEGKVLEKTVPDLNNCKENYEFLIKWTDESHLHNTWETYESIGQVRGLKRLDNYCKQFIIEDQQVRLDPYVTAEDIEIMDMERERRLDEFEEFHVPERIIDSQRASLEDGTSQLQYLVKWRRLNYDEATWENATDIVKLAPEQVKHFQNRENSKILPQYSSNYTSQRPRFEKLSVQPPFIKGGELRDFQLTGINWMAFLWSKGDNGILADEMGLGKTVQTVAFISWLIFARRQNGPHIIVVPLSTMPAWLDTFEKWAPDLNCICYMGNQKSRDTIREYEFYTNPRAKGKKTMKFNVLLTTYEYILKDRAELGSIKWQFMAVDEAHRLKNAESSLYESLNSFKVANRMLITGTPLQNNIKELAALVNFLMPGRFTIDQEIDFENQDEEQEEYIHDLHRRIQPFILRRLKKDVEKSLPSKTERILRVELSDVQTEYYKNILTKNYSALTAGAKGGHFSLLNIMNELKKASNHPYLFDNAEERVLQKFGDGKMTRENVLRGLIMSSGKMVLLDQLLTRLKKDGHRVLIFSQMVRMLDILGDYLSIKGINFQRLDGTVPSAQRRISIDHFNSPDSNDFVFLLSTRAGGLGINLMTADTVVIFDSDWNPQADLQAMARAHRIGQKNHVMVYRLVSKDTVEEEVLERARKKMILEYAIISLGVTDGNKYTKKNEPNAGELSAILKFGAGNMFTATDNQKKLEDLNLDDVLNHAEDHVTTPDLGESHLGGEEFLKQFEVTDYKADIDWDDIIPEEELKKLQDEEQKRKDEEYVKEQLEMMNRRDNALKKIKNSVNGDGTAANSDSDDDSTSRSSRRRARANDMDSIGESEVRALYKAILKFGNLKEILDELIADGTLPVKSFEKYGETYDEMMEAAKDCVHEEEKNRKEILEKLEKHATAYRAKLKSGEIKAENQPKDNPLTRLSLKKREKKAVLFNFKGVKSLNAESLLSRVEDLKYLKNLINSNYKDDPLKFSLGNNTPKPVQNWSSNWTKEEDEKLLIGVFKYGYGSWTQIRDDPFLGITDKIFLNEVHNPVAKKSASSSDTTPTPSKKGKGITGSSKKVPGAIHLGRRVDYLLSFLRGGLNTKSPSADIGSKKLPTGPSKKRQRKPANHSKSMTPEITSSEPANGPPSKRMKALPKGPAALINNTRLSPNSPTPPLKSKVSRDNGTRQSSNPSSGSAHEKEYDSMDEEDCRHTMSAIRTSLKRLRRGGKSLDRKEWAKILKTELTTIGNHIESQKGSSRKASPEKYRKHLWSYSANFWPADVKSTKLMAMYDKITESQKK

Sequence of Protein translocase subunit SecA (Escherichia coli (strain K12)) (P10408 whole entry): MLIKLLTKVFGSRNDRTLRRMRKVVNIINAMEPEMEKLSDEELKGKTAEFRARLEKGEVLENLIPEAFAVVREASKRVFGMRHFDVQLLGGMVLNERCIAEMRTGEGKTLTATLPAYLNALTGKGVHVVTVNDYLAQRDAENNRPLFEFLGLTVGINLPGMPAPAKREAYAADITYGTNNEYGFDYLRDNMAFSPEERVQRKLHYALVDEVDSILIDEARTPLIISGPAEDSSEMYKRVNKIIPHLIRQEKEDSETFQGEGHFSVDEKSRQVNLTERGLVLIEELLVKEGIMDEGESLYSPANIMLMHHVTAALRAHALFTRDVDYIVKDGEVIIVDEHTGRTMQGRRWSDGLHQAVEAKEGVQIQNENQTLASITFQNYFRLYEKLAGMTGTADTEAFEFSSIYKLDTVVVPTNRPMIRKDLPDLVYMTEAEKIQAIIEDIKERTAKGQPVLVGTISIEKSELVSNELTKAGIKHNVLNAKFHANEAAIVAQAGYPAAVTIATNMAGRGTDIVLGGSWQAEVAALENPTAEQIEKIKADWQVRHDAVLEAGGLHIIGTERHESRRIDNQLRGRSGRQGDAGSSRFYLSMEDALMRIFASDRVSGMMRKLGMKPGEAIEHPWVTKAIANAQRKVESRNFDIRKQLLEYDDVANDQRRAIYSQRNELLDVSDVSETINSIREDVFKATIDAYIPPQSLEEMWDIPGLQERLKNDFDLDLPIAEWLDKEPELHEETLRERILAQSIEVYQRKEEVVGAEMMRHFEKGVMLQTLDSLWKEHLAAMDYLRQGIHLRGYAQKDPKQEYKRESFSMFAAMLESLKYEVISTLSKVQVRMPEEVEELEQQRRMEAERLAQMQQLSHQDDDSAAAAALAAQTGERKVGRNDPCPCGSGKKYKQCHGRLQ

| SMILES | Percent Effect [1] [%] | Percent Effect [2] [%] | Percent Effect [3] [%] | Percent Effect [4] [%] | Percent Effect (Trypanosoma cruzi) [%] | Percent Effect [5] [%] | Percent Effect [6] [%] | Percent Effect (Homo sapiens) [%] | Percent Effect [7] [%] | Percent Effect [8] [%] | Percent Effect [9] [%] |
| --- | --- | --- | --- | --- | --- | --- | --- | --- | --- | --- | --- |
| O=C(CCc1cc(O)no1)N1CCCC(COc2ccc(F)cc2)C1 (configuration not stated) | -4.75 | 20.8 | -16.4 | 26.7 | 3.6 | 0.442 | 14 | -9.73 | 5.26 | 10.3 | -11.2 |
| O=C(O)c1c[nH]c2cc(NS(=O)(=O)c3cccc(Cl)c3F)ccc12 | -4.73 | -10.4 | -45.8 | 7.97 | 0.562 | 5.69 | 4.22 | 2.38 | -11.7 | -24.4 | 0.552 |
| O=C(c1cccc(F)c1)N1CCOC(c2nc(-c3ncccn3)no2)C1 (configuration not stated) | -7.06 | 5.33 | 0.687 | -2.48 | -4.53 | -0.699 | 3.44 | 17.9 | 3.19 | 6.41 | -2.27 |
| CSCCC(CO)NC(=O)c1sc(-c2ccccc2Cl)nc1C (configuration not stated) | -3.21 | 4 | 7.64 | 6.5 | -5.89 | -6.16 | 11.3 | 6.86 | 1.06 | 7.69 | -4 |
| Cc1cnn(CCC(=O)N2CCCC(c3cc(C(N)=O)[nH]n3)C2)c1 (configuration not stated) | -1.91 | 5.41 | -10.4 | 10.5 | 1.79 | -2.4 | -0.901 | 4.5 | 1.48 | 11.1 | -7.36 |
| Cc1cnc2n(c1=O)C(CC(=O)NCc1cc(-c3cccs3)on1)CS2 (configuration not stated) | -0.436 | 20.8 | 11.4 | -23.7 | 1.28 | 5.81 | 6.79 | 28.9 | 2.12 | 16.7 | -11 |
| Cn1ccc2c(C(=O)N3CCC(C(N)=O)CC3)cccc21 | 0.857 | 14.7 | 2.71 | -1.54 | -4.13 | -9.68 | 13.1 | 7.15 | 8.47 | 17.9 | -10.7 |
| CS(=O)(=O)N1CCCC12CCCN(S(=O)(=O)c1ccc(F)cc1)C2 (configuration not stated) | -3.85 | 5.41 | -33.3 | -0.0111 | -5.18 | 1.24 | 10.7 | -4.37 | 6.45 | 6.17 | -9.7 |
| CCc1n[nH]c(C2CN(C(=O)c3cc4c(s3)CCCC4)CCO2)n1 (configuration not stated) | -1.02 | 20.2 | 0.0672 | -4.74 | -6.33 | -0.76 | 6.96 | 30.5 | 1.48 | 8.86 | -5.65 |
| O=S(=O)(Cc1ccccc1F)NCCCN1CCCCC1 | -5.56 | 2.67 | -0.488 | 18.2 | 1.66 | -1.04 | 3.49 | -24.3 | 1.64 | 1.24 | -4.29 |
| COc1ccccc1CC(=O)NCc1c(C)nc2cc(=O)[nH]n2c1C | -2.98 | 0 | -13.8 | 9.27 | 3.01 | 1.53 | 8.02 | 7.43 | 4.41 | 7.32 | -7.8 |
| O=C(C1CC1)N1CCC(c2nc(O)c3c(n2)CCN(C2CCCC2)C3)C1 (configuration not stated) | -5.51 | 13.3 | 6.57 | -6.26 | -4.33 | 1.17 | 5.55 | 11.8 | 1.06 | 6.41 | -7.54 |
| Cc1noc(CN2CCN(CC(C)O)CC2)n1 (configuration not stated) | -0.907 | 8.11 | -4.38 | 4.09 | 0.195 | 1.25 | 9.21 | -0.0675 | 6.93 | 8.54 | -4.47 |
| CC(C)NS(=O)(=O)c1cc(C(=O)O)cc(-c2ccccc2CN(C)C)c1 | -5.51 | 0 | -1.94 | -2.62 | -6.16 | 4.22 | 3 | 1.46 | 1.07 | 3.7 | -3.44 |
| Cc1cc(C(=O)NC2CCCN(c3ccccc3)C2=O)on1 (configuration not stated) | -6.07 | 5.33 | -2.45 | -2.4 | -0.0974 | -1.56 | 8.37 | 5.07 | 1.64 | 13.6 | -2.89 |
| CC(=O)N1CCn2cc(CNC(=O)c3cccn3C)nc2C1 | -2.25 | 13.3 | 8.17 | -3.72 | -5.32 | 0.233 | 2.2 | 5.97 | 3.19 | 14.1 | -2.9 |
| NC(=O)C1CCCN1Cc1cccc(NC(=O)c2ccsc2)c1 (configuration not stated) | -3.24 | 13.3 | 0.719 | 13.7 | 3.6 | 10.4 | 20.2 | 11.8 | 10.4 | 18.5 | -10.5 |
| Cc1csc(C2CCCCN2C(=O)CN(C)C2CC2)n1 (configuration not stated) | 1.03 | -13.9 | 0.541 | -1.97 | 2.56 | -2.37 | 8.75 | -15.9 | 1.04 | 5.06 | 9.83 |
| CC(C)Sc1nnc(CCNC(=O)OC(C)(C)C)o1 | 1.34 | 4 | -0.0572 | 0.92 | -8.45 | 0.176 | 12.2 | 32.6 | -2.12 | -12.8 | -10.5 |
| CCNC(=O)[C@@H]1C[C@H](NC(=O)c2cncnc2C)CN1CCCSC | -2.84 | 5.48 | -7.63 | 3.4 | 3.17 | -3.59 | 9.68 | -11.3 | 4.17 | 13.6 | -0.349 |
| Cc1cccc(COC[C@H]2CC[C@H]3[C@H](CCN3C(=O)CC3CC3)O2)n1 | -5.92 | 10.7 | 7.31 | -1.34 | -1.57 | 5.36 | 6.96 | 15.9 | 7.45 | 19.2 | -5.1 |
| COc1cccc(CNC(=O)CN2CCCCC2Cn2cccn2)c1 (configuration not stated) | -3.05 | 5.2 | 2.66 | 13 | 4.6 | -0.21 | 2.83 | -17 | 3.81 | 11.8 | -17.2 |
